# According to PubChem BioAssay:
# Calls of active or inactive are those of the source. Unless noted, the rule behind the calls is not given here.
# Legend:
# [1] = tested on: Wnt5a (protein binding on small-molecule microarray); assay: Wnt5a binders on small-molecule microarray, primary screen, biophysical, 635/667 nm fluorescence (AID 1142); conditions: 635 nm fluorescence, higher = more signal;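 note: fluorescence read at 667 nm with signal to noise per printed feature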
# [2] = cell viability in Huh7 cells, primary screen, cytotoxicity control for HCV replication inhibitor project, CellTiter-Glo luminescence, basal, 48 h (AID 1143); conditions: Huh7 HCV replicon, higher = more signal, called active from +8 up or from −8 down;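 note: Huh7 hepatoma cells carrying a hepatitis C replication reporter with no stimulus; test concentration not given here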
# [3] = P. aeruginosa biofilm formation inhibitors, primary screen, PAO1 strain, BacTiter-Glo luminescence, LB-PBS (AID 1144); conditions: 12 h, higher = more signal
# [4] = CREB reporter modulators without forskolin, primary screen, cell-based, PC12, CRE-LacZ reporter, unstimulated (AID 1145); conditions: no forskolin, luminescence, 4.5 h, higher = more signal, called active from +8 up or from −8 down
# [5] = CREB reporter modulators under forskolin, primary screen, cell-based, PC12, CRE-LacZ reporter, forskolin-stimulated (AID 1146); conditions: luminescence, 4.5 h, higher = more signal, called active from +8 up or from −8 down;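 note: PC12 cells with 6xCRE LacZ reporter stimulated by forskolin 10 µM; beta-galactosidase reporter signal reflecting CREB driven transcription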
# [6] = biological target: Streptavidin (Streptomyces avidinii) (UniProt P22629); assay: streptavidin binders on small-molecule microarray, primary screen, artefact control for SMM compound annotation, biophysical, 635/667 nm fluorescence (AID 1147); conditions: streptavidin binding, higher = more signal;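 note: signal reflects streptavidin binding to arrayed compounds as a control protein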
# Chain of Streptavidin (Streptomyces avidinii) (P22629 whole entry, looked up): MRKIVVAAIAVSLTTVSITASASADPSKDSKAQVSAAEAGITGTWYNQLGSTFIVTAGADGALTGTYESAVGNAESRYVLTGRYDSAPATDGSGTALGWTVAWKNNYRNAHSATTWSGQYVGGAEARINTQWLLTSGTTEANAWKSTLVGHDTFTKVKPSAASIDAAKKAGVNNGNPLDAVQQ
# [7] = small-molecule binders of probe aInhba, primary screen, biochemical, small-molecule microarray, 635/667 nm fluorescence (AID 1148); conditions: higher = more signal;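 note: score merges 667nm spot fluorescence with signal-to-noise for antibody binding to printed compounds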
# Torsin-1A (Homo sapiens) [8] = biological target: Torsin-1A (Homo sapiens) (UniProt O14656); assay: torsin A binders from cell lysate, primary screen, small-molecule microarray, wild-type, 635/667 nm (AID 1149); conditions: COS7 hTOR1A-WT lysate, 635 nm fluorescence, higher = more signal
# Chain of Torsin-1A (Homo sapiens) (O14656 whole entry, looked up): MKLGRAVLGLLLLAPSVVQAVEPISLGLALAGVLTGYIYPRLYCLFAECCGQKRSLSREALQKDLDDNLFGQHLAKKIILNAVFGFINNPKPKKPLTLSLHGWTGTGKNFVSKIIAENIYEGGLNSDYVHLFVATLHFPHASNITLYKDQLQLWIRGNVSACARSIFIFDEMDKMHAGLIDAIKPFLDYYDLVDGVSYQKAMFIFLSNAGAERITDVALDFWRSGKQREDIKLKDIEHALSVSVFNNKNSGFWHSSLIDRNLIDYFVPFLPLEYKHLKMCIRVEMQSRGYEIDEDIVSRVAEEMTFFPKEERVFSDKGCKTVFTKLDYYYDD
# Torsin-1A (Homo sapiens) [9] = biological target: Torsin-1A (Homo sapiens) (UniProt O14656); assay: small-molecule binders of mutant TOR1A in lysate, primary screen, cell lysate, small-molecule microarray, COS7 lysate, 635/667 nm fluorescence (AID 1150); conditions: COS7 hTOR1A mutant lysate, 635 nm fluorescence, higher = more signal;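 note: score pools 667 nm emission and signal to noise measuring lysate protein binding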
# [10] = tested on: Sonic hedgehog protein (Shh); assay: small-molecule binders of Shh protein, primary screen, biochemical, small-molecule microarray, 635/667 nm fluorescence (AID 1151); conditions: small-molecule microarray binding, 635 nm fluorescence; higher = more signal;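 note: Shh protein binding to compounds spotted on small-molecule microarray slides; score combines spot fluorescence intensity with signal-to-noise across triplicate slides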
# [11] = E. coli DRC41 culture turbidity changes, primary screen, E. coli filamentation inducer project, strain DRC41, OD650, 48 h (AID 1152);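 note: E. coli MC1000 strain DRC41 lacking acrAB efflux pump and sulA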; conditions: E. coli DRC41 (acrAB sulA), higher = more signal, called active from +8 up or from −8 down
# [12] = small-molecule binders of probe aLefty1, primary screen, biochemical, small-molecule microarray, 635/667 nm fluorescence (AID 1153); conditions: higher = more signal;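 note: score merges spot fluorescence with signal-to-noise ratio from the scanned slide images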
# [13] = PSAC antagonists in infected red cells, primary screen, cell-based, P. falciparum Indochina, OD700, 1 h (AID 1154); conditions: P. falciparum Indochina infected RBC osmotic lysis, higher = more signal, called active from +8 up or from −8 down
# [14] = PSAC antagonists in infected red cells, primary screen, cell-based, P. falciparum Indochina, OD700, 2 h (AID 1155);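 note: lysis reports solute entry through the parasite surface anion channel PSAC; channel blockers reduce lysis of infected cells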; conditions: P. falciparum Indochina infected erythrocytes, osmotic lysis OD700; higher = more signal, called active from +8 up or from −8 down
# [15] = osmotic lysis modulators in infected erythrocytes, primary screen, PSAC antagonist project, cell-based, P. falciparum Indochina, OD700, 3 h (AID 1156); conditions: higher = more signal, called active from +8 up or from −8 down
# [16] = PSAC antagonists in infected red cells, primary screen, cell-based, P. falciparum Indochina, OD700, 18 h (AID 1157); conditions: P. falciparum Indochina infected erythrocytes, osmotic lysis OD700, 18 h; higher = more signal, called active from +8 up or from −8 down
# [17] = modulators of S6 phosphorylation in cells, primary screen, cell-based, A549, cytoblot, luminescence, serum-stimulated (AID 1158); conditions: A549 phospho-S6 cytoblot, 5 h, higher = more signal;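 note: serum-stimulated A549 lung adenocarcinoma cells; signal is phosphorylated S6 detected by cytoblot immunostaining with HRP secondary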
# [18] = biological target: NADPH oxidase 2 (Homo sapiens) (UniProt P04839); assay: NOX2-dependent H2O2 signal modulators, primary screen, NOX inhibitor project, cell-based, HEK293-NOX2, PMA-stimulated, Amplex Red fluorescence (AID 1159); conditions: 45 min, higher = more signal, called active from +8 up or from −8 down; note: test concentration not given here
# Chain of NADPH oxidase 2 (Homo sapiens) (P04839 whole entry, looked up): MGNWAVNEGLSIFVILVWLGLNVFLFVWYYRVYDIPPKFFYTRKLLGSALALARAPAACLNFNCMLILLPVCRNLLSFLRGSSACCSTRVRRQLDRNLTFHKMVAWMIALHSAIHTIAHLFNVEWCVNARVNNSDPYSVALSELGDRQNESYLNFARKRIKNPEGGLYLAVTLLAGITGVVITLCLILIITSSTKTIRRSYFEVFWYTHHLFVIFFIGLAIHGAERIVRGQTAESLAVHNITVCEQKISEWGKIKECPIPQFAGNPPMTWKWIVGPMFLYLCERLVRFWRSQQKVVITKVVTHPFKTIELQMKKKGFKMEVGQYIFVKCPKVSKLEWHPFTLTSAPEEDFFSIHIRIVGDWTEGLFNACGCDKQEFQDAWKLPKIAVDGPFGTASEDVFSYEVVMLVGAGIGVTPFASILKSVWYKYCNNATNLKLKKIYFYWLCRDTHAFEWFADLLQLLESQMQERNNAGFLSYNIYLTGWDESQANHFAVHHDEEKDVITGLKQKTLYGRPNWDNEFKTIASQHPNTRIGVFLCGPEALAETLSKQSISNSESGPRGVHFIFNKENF
# [19] = biological target: NADPH oxidase 4 (Homo sapiens) (UniProt Q9NPH5); assay: NOX4-dependent H2O2 signal modulators, primary screen, NOX inhibitor project, cell-based, HEK293-NOX4, tetracycline-induced, Amplex Red fluorescence (AID 1160); conditions: 45 min, higher = more signal, called active from +8 up or from −8 down
# Chain of NADPH oxidase 4 (Homo sapiens) (Q9NPH5 whole entry, looked up): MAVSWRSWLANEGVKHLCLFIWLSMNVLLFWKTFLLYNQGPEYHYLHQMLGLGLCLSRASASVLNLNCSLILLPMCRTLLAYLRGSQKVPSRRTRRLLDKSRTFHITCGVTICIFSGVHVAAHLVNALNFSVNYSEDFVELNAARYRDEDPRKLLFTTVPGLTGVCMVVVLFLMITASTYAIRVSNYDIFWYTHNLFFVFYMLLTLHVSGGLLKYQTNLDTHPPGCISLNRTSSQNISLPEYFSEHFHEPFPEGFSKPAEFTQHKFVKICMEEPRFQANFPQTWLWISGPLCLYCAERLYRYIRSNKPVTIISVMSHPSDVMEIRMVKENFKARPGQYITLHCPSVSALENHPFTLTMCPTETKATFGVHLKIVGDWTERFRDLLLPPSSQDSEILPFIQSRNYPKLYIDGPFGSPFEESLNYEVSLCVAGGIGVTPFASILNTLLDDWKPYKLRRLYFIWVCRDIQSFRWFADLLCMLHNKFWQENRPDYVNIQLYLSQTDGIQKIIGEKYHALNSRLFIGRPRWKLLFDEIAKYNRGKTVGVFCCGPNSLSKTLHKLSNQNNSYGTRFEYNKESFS
# [20] = biological target: NADPH oxidase 5 (Homo sapiens) (UniProt Q96PH1); assay: NOX5-dependent H2O2 signal modulators, primary screen, NOX inhibitor project, cell-based, HEK293-NOX5, Amplex Red fluorescence (AID 1161); conditions: HEK293-NOX5, ionomycin, 45 min, higher = more signal
# Chain of NADPH oxidase 5 (Homo sapiens) (Q96PH1 whole entry, looked up): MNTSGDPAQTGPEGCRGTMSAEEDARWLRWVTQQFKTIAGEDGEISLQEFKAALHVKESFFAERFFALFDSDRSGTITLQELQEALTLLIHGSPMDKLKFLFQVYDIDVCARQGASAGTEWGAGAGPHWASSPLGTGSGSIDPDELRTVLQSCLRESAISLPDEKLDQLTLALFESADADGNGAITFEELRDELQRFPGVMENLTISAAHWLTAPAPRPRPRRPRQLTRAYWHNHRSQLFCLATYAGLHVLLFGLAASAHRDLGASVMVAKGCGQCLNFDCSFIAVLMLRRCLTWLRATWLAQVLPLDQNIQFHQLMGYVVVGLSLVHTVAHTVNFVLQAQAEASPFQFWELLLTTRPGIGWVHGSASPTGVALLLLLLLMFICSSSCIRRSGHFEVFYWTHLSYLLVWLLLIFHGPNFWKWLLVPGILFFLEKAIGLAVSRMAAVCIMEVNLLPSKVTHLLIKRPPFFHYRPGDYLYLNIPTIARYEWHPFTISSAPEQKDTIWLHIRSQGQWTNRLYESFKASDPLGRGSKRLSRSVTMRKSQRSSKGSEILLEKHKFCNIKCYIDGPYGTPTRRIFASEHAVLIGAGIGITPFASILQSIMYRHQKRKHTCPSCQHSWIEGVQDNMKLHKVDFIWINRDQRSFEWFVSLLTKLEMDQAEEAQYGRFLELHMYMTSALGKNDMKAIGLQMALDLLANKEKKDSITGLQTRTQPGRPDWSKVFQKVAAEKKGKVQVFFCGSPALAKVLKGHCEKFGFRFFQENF
SMILES,composite z-score [1],z-score [2],z-score [3],z-score [4],z-score [5],composite z-score [6],composite z-score [7],composite z-score (Torsin-1A (Homo sapiens) [8]),composite z-score (Torsin-1A (Homo sapiens) [9]),composite z-score [10],z-score [11],composite z-score [12],z-score [13],z-score [14],z-score [15],z-score [16],z-score [17],z-score [18],z-score [19],z-score [20]
C=CC[C@]1(C(=O)N(C)C)N=C(c2ccc(OCCCO)cc2)O[C@H]1c1ccccc1,0.902,-4.69 (inactive),-0.87 (inactive),-0.38 (inactive),-1.19 (inactive),0.197,0.0471,0.62,1.27,0.757,1.17 (inactive),0.325,28.3 (active),17.7 (active),3.55 (inactive),1.46 (inactive),1.41,-2.39 (inactive),-0.252 (inactive),-4.75
COC(=O)[C@@]1(Cc2ccc(OC)cc2)[C@H]2c3cc(C(=O)N(C)C)n(CCF)c3C[C@H]2CN1C(=O)c1ccccc1,0.17,-2.15 (inactive),0.475 (inactive),1.35 (inactive),-0.715 (inactive),2.2,0.515,0.3,0.541,-0.379,-0.55 (inactive),0.624,1.81 (inactive),0.847 (inactive),0.865 (inactive),1.06 (inactive),-0.132,0.605 (inactive),2.58 (inactive),0.602
COC(=O)[C@]1(Cc2ccccc2CN=[N+]=[N-])N=C(c2ccc(OCCCO)cc2)O[C@@H]1c1ccccc1,-0.311,-4.69 (inactive),0.211 (inactive),4.85 (inactive),0.56 (inactive),-1.05,-0.0407,-2.51,-1.33,-1.19,-0.453 (inactive),0.14,27.8 (active),26.4 (active),-0.232 (inactive),6.71 (inactive),0.008,-2.2 (inactive),-1.59 (inactive),-2.6
Cc1ccc(-c2cccc(=O)o2)cc1,0.796,-0.0525 (inactive),1.07 (inactive),-0.322 (inactive),0.699 (inactive),-0.317,-0.0523,-0.495,-0.173,-0.0613,-0.418 (inactive),-0.237,5.81 (inactive),1.02 (inactive),-0.657 (inactive),0.609 (inactive),-0.102,0.498 (inactive),-1.66 (inactive),0.12
COC(=O)[C@@]1(Cc2ccccc2N=[N+]=[N-])N=C(c2ccc(OCCCO)cc2)O[C@H]1c1ccccc1,0.748,-5.42 (inactive),0.313 (inactive),1.29 (inactive),-0.688 (inactive),0.248,-0.0403,-0.89,0.305,0.175,-0.734 (inactive),0.406,22.9 (active),8.4 (active),0.0321 (inactive),2.28 (inactive),0.0781,-2.34 (inactive),0.355 (inactive),-1.76
COc1ccccc1CN1C(=O)c2ccccc2[C@@]2(Cc3ccccc3N(C3CC3)C2=O)[C@@H]1c1ccc(CO)cc1,-0.507,-0.0976 (inactive),1.13 (inactive),0.622 (inactive),-0.148 (inactive),-0.189,-0.125,-1.68,-0.821,-0.27,-0.685 (inactive),-0.235,0.162 (inactive),-0.0183 (inactive),-0.108 (inactive),0.23 (inactive),-0.243,-0.161 (inactive),0.394 (inactive),1.04
O=C1C2C=CC(C(O)c3ccccn3)N(Nc3ccccc3)C2C(=O)N1c1ccccc1 (stereo not given),-0.234,0.915 (inactive),-0.574 (inactive),1.02 (inactive),0.497 (inactive),-0.065,0.0013,-0.265,-0.382,-0.367,-0.803 (inactive),0.0437,1.67 (inactive),1.27 (inactive),-0.167 (inactive),0.974 (inactive),-0.721,-1.21 (inactive),-3.92 (inactive),-2.84
